About 11,000 (3.5%) of roughly 310,000 compounds were called active. Not shown: some 8% with an inconclusive outcome. The entries come from a sample that favours actives as a whole. Values without a mark were called inactive. The call rests on the fitted dose curve; in most records, active means well fitted inhibition curve with a large enough effect; inconclusive means small, poorly fitted or top-dose-only effect, or effect the other way; inactive means flat fitted curve, though single readings scatter.
On the % scale 0 is the no-effect control and ±100 the full control effect; potency means the concentration at half of the fitted maximal effect.

This test is described as follows: VP16 counterscreen qHTS for inhibitors of ROR gamma transcriptional activity.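 Further: Gal4-VP16 expression switched on by copper sulfate through the metallothionein promoter; nearly all actives have a fitted effect of over 50% in size.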 Particulars: Drosophila S2 Gal4-VP16 UAS-luciferase, luminescence, 20 h; series mostly up to 53.6 µM; activity, negative = inhibition: at the top concentration. The source says: NIH Molecular Libraries Probe Production Network [MLPCN]
NIH Chemical Genomics Center [NCGC]
Assay Provider: Dan Littman, New York University
The retinoic acid-related orphan receptor (ROR) gamma is a transcription factor that has a central role in the differentiation of Th17 cells, a subset of T helper cells that secrete the inflammatory cytokines IL-17, IL-17F, and IL-22. Th17 cells have been implicated in graft versus host disease, autoimmune disease and asthma. ROR gamma is induced in naive T helper cells in the presence of TGF-beta combined with IL-6, IL-21, or IL-23, and thereafter directs the expression of the Th17 lineage cytokines. To identify nonspecific inhibitors, a Drosophila Schneider cell line was stably transfected with two vectors: a gene expressing a fusion of the Gal4 DNA binding domain and VP16 transactivation domain under the control of the metallothionine promoter and a Photinus luciferase reporter regulated by the Gal4 binding site enhancer, UAS. […] Small molecule inhibitors that inhibit components common to the RORgt and VP16 assays, such as the Gal4 DNA binding domain or the UAS luciferase reporter, will be active in both assays and thus scored as nonspecific.
For screening, 600 cells in 4 uL/well were dispensed into white solid 1536-well plates (Grenier) using a solenoid-based dispenser. Following transfer of 23 nL compound or DMSO vehicle by a pin tool, the plates were incubated 1 hr at ambient temperature, and 1 uL/well copper sulfate (700 uM final concentration) was added. The plates were centrifuged 15 s at 1000 RPM and incubated 20 hr at ambient temperature. After addition of 1.5 uL Photinus luciferase detection reagent, the plates were incubated 10 min at ambient temperature and then read by a ViewLux (Perkin Elmer) to detect luminescence.
On the technique in general: A counterscreen serves to expose hits that act by an unwanted route or on another target.
For the molecule `Cc1nc2ccccn2c1P(=S)(N1CCCCC1)N1CCCCC1`, the Potency was 11.2 µM (active). `CC[C@@H]1CN2CC[C@@H]1C[C@H]2[C@H](O)c1ccnc2ccc(OC)cc12`: the “activity, negative = inhibition” value is 9.73%.

Consider `CCCCn1c(=O)c(C(=O)Nc2ccccc2Cl)c(O)c2ccccc21`, for which the “activity, negative = inhibition” value is 26.2%. On the same count and under the same terms, to `CN(C)C[C@H]1CCCC[C@]1(O)c1cccc(O)c1` belongs -7.52%; to `CCCCC/C=C\C/C=C\C/C=C\C=C\[C@H](CCCC(=O)O)OO`, -1.54%. On the same count and under the same terms, the value for `COC1CC(OC2CC[C@@]3(C=O)C4CC[C@]5(C)C(C6=CC(=O)OC6)CC[C@@]5(O)C4CC[C@]3(O)C2)OC(C)C1O` (some centres not stated) was 16.8%; that for `CCN(CC)c1nc(C)cc(OP(=S)(OC)OC)n1` was -2.31%; that for `COC(=O)N1C(c2ccccc2)C1c1ccccc1` (configuration not stated) was 9.71%. Turning to `O=P1(Oc2ccccc2)CC(O)C(O)C(COCc2ccccc2)O1` (configuration not stated), the “activity, negative = inhibition” value was -5.85%. Take `COc1cccc(-c2nc3ccc(N4CCN(C)CC4)cc3[nH]2)c1`: the Potency is 2 µM (active).

Take `C[C@H]1C/C=C/[C@@H]2[C@@H]3O[C@]3(C)[C@@H](C)[C@H]3[C@H](Cc4ccccc4)NC(=O)[C@]32OC(=O)O/C=C/[C@](C)(O)C1=O`: the “activity, negative = inhibition” value is 2.16%.

Regarding `C[C@@]12CC[C@H]3[C@@H](CC[C@]4(O)C[C@H](O)CC[C@@]34C=O)[C@]1(O)CC[C@@H]2C1=CC(=O)OC1`, the “activity, negative = inhibition” value is 4.3% [at 17 µM]. `c1ccc(CN2CC[C@@]3(CCCNC3)C2)cc1`: the “activity, negative = inhibition” value is -2.59%. On the same count and under the same terms, the value for `Clc1ccccc1` was -4.14%. For the molecule `C=CC#N`, the “activity, negative = inhibition” value was 10.3%. Regarding `COc1cc(-n2c(=S)[nH]c3ccc(C)cc3c2=O)c(Cl)cc1Cl`, the Potency was 5.62 µM (active).

Consider `c1csc(CN2CCCC3(CCNCC3)C2)n1`, for which the “activity, negative = inhibition” value is 5.75%. Take `CCCCC(=O)N/N=C/c1c(O)n(CC)c(=S)n(CC)c1=O`: the Potency is 3.16 µM (active). As for `Cc1ccc(NC(=O)CN(C)CC(=O)Nc2cccc(F)c2)cc1[N+](=O)[O-]`, the Potency was 4.47 µM (active). `BrC1C(Br)C(Br)C(Br)C(Br)C1Br` (configuration not stated): the Potency was 7.94 µM (active). In the case of `COc1ccccc1-c1[se]c2ccccc2c1I`, the “activity, negative = inhibition” value was -3.29%.

As for `O=C1CCc2cccc3c2N1CC3`, the “activity, negative = inhibition” value was -7.75%. With `CCCCC(=O)N/N=C/c1c(O)n(CCC2=CCCCC2)c(=O)[nH]c1=O`, the “activity, negative = inhibition” value is 1.97%. In the case of `CCCCCCCCc1[se]c2ccccc2c1Br`, the “activity, negative = inhibition” value is -0.332%. Still for that read-out and setting: the value for `CC(=O)c1c(O)c(C)c(O)c(Cc2c(O)c3c(c(C(=O)/C=C\c4ccccc4)c2O)OC(C)(C)C=C3)c1O` was -0.988%; that for `c1ccc(N2CC[C@@]3(CCCNC3)C2)nc1` was -11.8%; that for `Nc1ccc(-c2ccc(N)c(N)c2)cc1N` was 15.7%. `c1ccc(CCCCN2CCC(c3ccccc3)CC2)cc1`: the “activity, negative = inhibition” value is 16%.

Regarding `CNC(C)[C@@H](O)c1ccccc1` (some centres not stated), the “activity, negative = inhibition” value is 9.08%.

With `C[C@]12O[C@H](C[C@@]1(O)C(=O)O)n1c3ccccc3c3c4c(c5c6ccccc6n2c5c31)CNC4=O`, the “activity, negative = inhibition” value was -2.92%. For `CC[C@H]1CN2CCc3cc(OC)c(OC)cc3[C@@H]2C[C@@H]1C[C@H]1NCCc2cc(OC)c(OC)cc21`, the Potency is 1.26 µM (active).

As to `Fc1ccc(C(OCCN2CCN(C/C=C\c3ccccc3)CC2)c2ccc(F)cc2)cc1`, the Potency is 15.8 µM (active).

For `COC([CH2][Hg])CNC(=O)c1ccccc1OCC(=O)O` (configuration not stated), the “activity, negative = inhibition” value is 3.54%. For `COc1ccc(C2Oc3c(I)c(OC)cc(OC)c3CC2O)cc1OC` (configuration not stated), the “activity, negative = inhibition” value was 7.75%. Same read-out and setting: to `C[C@H]1CC[C@@]2(NC1)O[C@@H]1C[C@H]3[C@@H]4CC=C5C[C@@H](O)CC[C@]5(C)[C@@H]4CC[C@]3(C)[C@@H]1[C@@H]2C` belongs -5.63% [at 17 µM]; to `CCN1C[C@]2(C)CC[C@H](O)[C@@]34[C@@H]5CC6[C@@H](OC)C[C@@](O)([C@@H]5[C@@H]6O)[C@H](C[C@@H]23)[C@H]14`, 2.08% [at 17 µM]. On the same count and under the same terms, to `CN[C@@H]1C[C@H]2O[C@@](C)([C@@H]1OC)n1c3ccccc3c3c4c(c5c6ccccc6n2c5c31)C(=O)NC4` belongs -1.08% [at 10 µM]; to `COC1=C[C@]23CCCN2CCc2cc4c(cc2[C@@H]3[C@@H]1O)OCO4`, -7.05%. On to `CC(C)(O)c1[se]c2ccccc2c1I`, for which the “activity, negative = inhibition” value was -17.8%. As for `CN1CCN(C(=O)O[C@@H]2c3nccnc3C(=O)N2c2ccc(Cl)cn2)CC1`, the “activity, negative = inhibition” value was -7.9%.

In the case of `N#CC(C#N)=Cc1cc(O)c(O)c([N+](=O)[O-])c1`, the Potency was 22.4 µM (active).

With `N#Cc1c(Cl)c(Cl)c(Cl)c(C#N)c1Cl`, the Potency was 1.78 µM (active).

For the origin of these results see PubChem BioAssay AID2546 (National Center for Advancing Translational Sciences (NCATS), 2010).
